# Screening results from PubChem.
# Nrf2 activator = Nrf2 pathway activation; AREc32 ARE-luciferase reporter (MCF7-derived line), luminescence, 24 h; Potency, µM (doses to about 46.1 µM), for inactives: at the highest dose activation, hits mostly activators; 0.31% of 410,000 active; also: % of control where 0% means no effect; nearly all actives have a fitted effect of over 65% in size
#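 Cells of the AREc32 ARE-luciferase line are plated in OPTI-MEM containing 5% FBS and left overnight at 37 deg C. Compounds are pinned in, incubation continues 24 hr, and firefly luciferase signal is then measured.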
# ELG1 repair inh = inhibitors of ELG1-dependent DNA repair in HEK293T cells. HEK293T ELG1-luciferase reporter, luminescence, 16 h; DNA damage induced by 5-fluorouridine. Potency, µM (highest dose often 46.1 µM), for the others: top-dose activity change, negative = inhibition, hits mostly inhibitors. 2.3% of 330,000 active; also: % is scaled to controls: 0 for no effect and ±100 for the full control effect; nearly all actives have a fitted effect of over 55% in size
#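 Cells (2,000 per well) received 5-fluorouridine plus test compound or DMSO and were incubated 16 hr at 37 °C, 5% CO2. Luciferase activity was read by luminescence 30 min after ONE-Glo addition; signal suppression marked inhibition of damage-induced ELG1 function.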
# A549 viability = A549 cytotoxicity, counter-screen for Nrf2 inhibitors. A549 ARE-Fluc cells, CellTiter-Fluor viability, 18-24 h. Potency, µM (highest dose often 46 µM), inactives show at the top dose activity change, negative = cytotoxicity, hits mostly inhibitors. 0.16% of 390,000 active. AID 504648; also: % is scaled to controls: 0 for no effect and ±100 for the full control effect
#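 A549 ARE-Fluc cells in 5% FBS OPTI-MEM, 5000 cells/well, rested 2 h then exposed to compounds in concentration-response for 18-24 h at 37 °C. Viability by CellTiter-Fluor fluorescence (Ex 405/Em 525) after 30 min; luciferase luminescence (BugLite, 15 min, RT) read afterwards.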
# Nrf2 inh = blocks Nrf2 signaling; A549 ARE-Fluc reporter, luciferase luminescence, 18-24 h; 2.1% of 360,000 active; Potency, µM (titrated, usually from 46 µM), inactives show top-dose activity change, negative = inhibition, most hits filed as inhibitors; also: % is scaled to controls: 0 for no effect and ±100 for the full control effect; nearly all actives have a fitted effect of over 60% in size
#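 Cells were seeded and rested 2 h, then exposed to compounds for 18-24 h. CellTiter-Fluor was read first as a viability measure. BugLite was added 15 min before the final luminescent read of ARE-luciferase activity in A549 cells.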
# An asterisk follows results filed as active; ? = inconclusive; · = no result shown. An excerpt weighted towards active compounds, which were near 3.7% of everything screened. Calls follow the shape of the dose curve; as a rule, active = well fitted curve in the direction sought with a large enough effect; inconclusive = small, poorly fitted or top-dose-only effect, or another doubt; inactive = no such curve, though single readings can be large; an effect the other way counts as inactive or inconclusive. Potency is read from the fitted curve at half-maximal effect.
SMILES,Nrf2 activator,ELG1 repair inh,A549 viability,Nrf2 inh
COC(=O)C1=C(C)N(Cc2cccnc2)C(=O)/C1=C\c1sccc1C,11%,21µM*,-17%,0%
O=C(C1CCC(Cn2c(=S)[nH]c3ccccc3c2=O)CC1)N1CCN(c2ccccn2)CC1 (configuration not stated),0%,5.2µM*,?,18µM*
Nc1ccc(-c2nc3ncccc3o2)cc1,4%,?,-4%,6%
Cc1ccccc1NC(=O)C1CCN(c2cc(-c3ccccc3)nc3ncnn23)CC1,0%,15µM*,-13%,?
COc1ccc(S(=O)(=O)N2CCC(C(=O)Nc3ccc4c(c3)OCCO4)CC2)cc1OC,0%,-18%,2%,21µM*
Cc1cc(-c2ccc(S(=O)(=O)Nc3ccccc3C)cc2)on1,0%,·,0%,?
Cc1cccc(OCCn2cc(/C=N/NC(=O)c3ccncc3)c3ccccc32)c1,10%,21µM*,?,?
CC(C)(C)OC(=O)NCc1ccc(CNC(=O)c2[nH]cnc2C(=O)NCC(=O)OCc2ccccc2)cc1,-1%,8.2µM*,-7%,-2%
Cc1nccc(-c2cccc(NC(=O)Nc3ccc(Cl)cc3)c2)n1,-1%,-10%,7%,?
CCN(C(=O)COC(=O)c1ccc(Br)o1)C1CCCCC1,0%,12%,5%,14%
COC(=O)C(NNc1ccc(F)cc1)(NC(=O)c1ccccc1)C(F)(F)F (configuration not stated),1%,4%,-3%,23µM*
CN(CC(=O)Nc1ccc(F)cc1)C(=O)c1cccc(S(=O)(=O)N2CCN(c3ccc(F)cc3)CC2)c1,1%,?,-22%,21µM*
Cc1c(C#N)c(NC(=O)CCl)n(Cc2cccs2)c1C,?,?,?,15µM*
CN1C(=O)N(CC(=O)Nc2cccc(S(=O)(=O)N(C)c3ccccc3)c2)C(=O)C12CCCCC2,0%,-5%,-8%,-18%
CN1CCN(c2cc(-c3ccccc3)nc3cc(-c4ccc(F)cc4)nn23)CC1,3%,23µM*,-1%,-22%
COc1ccc(Br)cc1/C=C/C(=O)Nc1ccc(C)cc1,19%,21µM*,?,?
Cc1ccc(N(CC(=O)NCCSc2ccccn2)S(C)(=O)=O)cc1,0%,11%,-2%,0%
C#CCn1c(=NC(=O)c2ccc(S(=O)(=O)N3CCc4ccccc4C3)cc2)sc2cc(S(N)(=O)=O)ccc21,-2%,?,5.2µM*,3.3µM*
COc1ccc(C2C(O)C(c3c[nH]c4ccccc34)=NN2C(=O)CCl)cc1 (configuration not stated),?,8.2µM*,-13%,6%
COC(=O)c1[nH]c2ccc(Cl)cc2c1NC(=O)CN1CCc2cc(OC)c(OC)cc2C1,0%,9.2µM*,-19%,?
[O-]/C(=C(\C(=S)Nc1ccc(SC(F)F)cc1)[n+]1ccccc1)c1ccc(Cl)cc1Cl,3%,15µM*,-19%,?
CCc1ccc(-n2nc(C)c3c(C(=O)N4CCN(c5cccc(Cl)c5)CC4)cc(C)nc32)cc1,1%,·,2%,?
CC(C)c1ccc(/C=C(\C#N)c2nc(-c3ccc(O)cc3)cs2)cc1,-4%,·,-3%,6%
Cc1cc2ccccc2n2c(SCC(=O)N3CCc4ccccc4C3)nnc12,3%,?,-2%,-1%
Cc1sc(NC(=O)CSc2nc(N)cc(N)n2)c(C#N)c1C,2%,?,-7%,21µM*
C=CCNS(=O)(=O)c1nc(C)c(Cl)c(C)c1C#N,11µM*,-3%,-8%,-7%
O=c1c2c(C(F)(F)F)cc(C(F)(F)F)nc2[nH]n1-c1ccccc1,-1%,26µM*,-13%,-10%
CCNC(=O)C1(C)CCCN(CCOc2ccc(Cl)cc2)C1 (configuration not stated),0%,·,·,·
N#Cc1c(N2CCCC(O)C2)nc(N)c2c(N)nc3c(c12)CC(=O)N3C12CC3CC(CC(C3)C1)C2 (configuration not stated),6%,?,?,?
